Screening results deposited in PubChem BioAssay by National Center for Advancing Translational Sciences (NCATS).
In the library only some 18% were active in any assay of this set; here they are far more common.
RORg inh = qHTS for inhibitors of ROR gamma transcriptional activity | Drosophila S2 Gal4-RORgamma UAS-luciferase reporter, 20 h | Potency, µM (highest dose often 53.6 µM), inactives show top-dose activity change, negative = inhibition, actives largely listed as inhibitors | actives 5.4% (n = 310,000) | Nuclear receptor ROR-gamma (Mus musculus), P51450; further: potency means the concentration at half of the fitted maximal effect; nearly all actives have a fitted effect of over 60% in size
Target sequence (P51450 whole entry, looked up, the tested form may be a part): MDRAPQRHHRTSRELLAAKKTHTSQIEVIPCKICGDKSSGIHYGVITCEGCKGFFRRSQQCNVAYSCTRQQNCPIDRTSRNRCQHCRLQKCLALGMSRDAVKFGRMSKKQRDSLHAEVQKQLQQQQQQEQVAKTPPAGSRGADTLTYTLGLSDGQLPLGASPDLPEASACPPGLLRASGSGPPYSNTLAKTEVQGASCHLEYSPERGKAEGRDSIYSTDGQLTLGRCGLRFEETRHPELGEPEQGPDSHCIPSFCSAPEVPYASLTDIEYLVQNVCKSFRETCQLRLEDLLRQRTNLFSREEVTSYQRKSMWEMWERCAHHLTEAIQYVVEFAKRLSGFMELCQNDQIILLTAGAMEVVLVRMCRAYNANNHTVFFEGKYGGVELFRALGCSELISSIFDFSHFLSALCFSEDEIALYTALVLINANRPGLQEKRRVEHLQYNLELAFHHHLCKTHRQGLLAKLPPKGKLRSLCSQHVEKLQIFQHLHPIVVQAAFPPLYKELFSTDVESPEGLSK
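Drosophila S2 cells stably expressing Gal4-DBD/mouse RORγ fusion under metallothionein promoter plus UAS-luciferase; compound 1 h, then 700 uM CuSO4 induction for 20 h at ambient temperature; inhibition read as reduced luminescence.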
LDHA inh = qHTS assay for inhibitors of human lactate dehydrogenase; L-lactate dehydrogenase A chain (Homo sapiens), P00338; purified LDHA, NADH/diaphorase-resazurin fluorescence; active compounds read low; activity change, % (values are at about 110 or 230 µM); actives 0.15% (n = 480,000); in the data active means activity change below about -30%; inconclusive means mostly about -25% to -30%;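 further: plate controls were DMSO wells for no effect and wells without enzyme for full effect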
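LDH5 2 nM; NADH 0.06 mM, pyruvate 0.2 mM; 200 mM Tris pH 7.4, EDTA, Tween-20; 5 min RT. Detection: diaphorase 0.133 mg/mL + resazurin 37 µM, fluorescence ex540/em590 at 0 and 20 min; normalized to enzyme-free and DMSO wells.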
IL-1B inflam inh = qHTS for Inhibitors of Inflammasome Signaling: IL-1-beta AlphaLISA Primary Screen. activity change, % at 57.5 µM. actives 4.7% (n = 360,000). AID 743279, 2014. THP-1 LPS/ATP IL-1B secretion, AlphaLISA, 16 h; active compounds read low; in the data active means activity change below about -50%; inconclusive means mostly about -30% to -49%
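THP-1 cells pretreated 1 hr with compounds (up to 57.5 uM final), then stimulated with LPS (250 ng/mL final) plus ATP (1.25 mM final); secreted IL-1B measured by AlphaLISA after 16 hr, decreased signal indicating inhibition.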
DT40 TDP1 no CPT = qHTS for Inhibitors of human tyrosyl-DNA phosphodiesterase 1 (TDP1): qHTS in cells in absence of CPT. actives 15% (n = 420,000). AID 686978, 2013. Potency, µM (series often up to 46.2 µM), without a hit: top-dose activity change, negative = growth inhibition, usual class: inhibitors. DT40 Tdp1-/- hTDP1 cells, no CPT, ATP luminescence, 48 h; further: potency means the concentration at half of the fitted maximal effect; nearly all actives have a fitted effect of over 55% in size
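Stably hTDP1-transfected Tdp1-null chicken DT40 cells were treated with library compounds minus camptothecin and grown for at least 48 hr at 37 °C, after which cellular ATP was quantified by luminescence.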
DT40 TDP1 CPT = qHTS for Inhibitors of human tyrosyl-DNA phosphodiesterase 1 (TDP1): qHTS in cells in presence of CPT | AID 686979, 2013 | actives 12% (n = 420,000) | chicken DT40 Tdp1-/-;hTDP1 cells + 20 nM CPT, ATP luminescence, 48 h | Potency, µM (titrated, usually from 46.2 µM), without a hit: top-dose activity change, negative = growth inhibition, hits mostly inhibitors; further: potency means the concentration at half of the fitted maximal effect; nearly all actives have a fitted effect of over 55% in size
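Chicken DT40 Tdp1-/- cells stably complemented with human TDP1 were seeded at 400 cells/well in medium containing 20 nM camptothecin, exposed to pin-transferred compounds, and grown at 37 °C for at least 48 hr. Viability was read as ATP luminescence.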
VP16 counter = VP16 counterscreen qHTS for inhibitors of ROR gamma transcriptional activity. Drosophila S2 Gal4-VP16 UAS-luciferase, luminescence, 20 h. Potency, µM (doses to about 53.6 µM), inactives show at the top dose activity, negative = inhibition, usual class: inhibitors. actives 3.5% (n = 310,000). AID 2546, 2010;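 further: Gal4-VP16 expression switched on by copper sulfate through the metallothionein promoter; potency means the concentration at half of the fitted maximal effect; nearly all actives have a fitted effect of over 50% in size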
The depositor's hits bear a star; i = inactive; ? = inconclusive; . = not tested or not shown; [ ] = another dose, or the depositor's remark. Unless noted, the call rests on the fitted dose curve; in most records, active means well fitted curve in the direction sought with a large enough effect; inconclusive means small, poorly fitted or top-dose-only effect, or another doubt; inactive means no such curve, though single readings can be large; an effect the other way counts as inactive or inconclusive. Unless noted, on the % scale 0 is the no-effect control and ±100 the full control effect.

SMILES	RORg inh	LDHA inh	IL-1B inflam inh	DT40 TDP1 no CPT	DT40 TDP1 CPT	VP16 counter
Cc1ccc2c(=O)cc(C(=O)Nc3ccc4nsnc4c3)oc2c1	.	8	.	.	.	.
Cc1ccc(-n2nnnc2SCC(=O)NCC2(N3CCOCC3)CCCCC2)cc1	.	2	4	?	?	.
Cc1ccc(/C=N/N2CCCCC2)o1	-34%	-5	-17	?	-14%	3%
O=C(NNC(=O)c1cc2ccccc2o1)c1ccc(F)cc1	.	-12	-7	4%	0%	.
COc1ccc(-n2c(=O)c3c4c(sc3n(CC(=O)Nc3cc(C)[nH]n3)c2=O)CCC4)c(OC)c1	20%	-7	-24	?	-24%	-3%
Cc1cccc(OCC(=O)Nc2ccc(C(=O)NCc3cccnc3)cc2)c1	12%	.	.	.	.	-5%
CC(C)c1ccc(NC(=O)Cc2nn(C)c(=O)c3ccccc23)cc1	.	-1	.	.	.	.
COc1cc(OC)cc(C(=O)Oc2c(CN3CCOCC3)cc(Cl)c3cccnc23)c1	4.5µM*	7	-6	?	?	3.2µM*
Cn1cc(-c2cc3n(n2)CCC(=O)N3CCCC(=O)Nc2ccccc2Cl)c2ccccc21	.	3	.	18µM*	18µM*	.
O=C(Nc1ccc(Cl)cn1)C1COc2ccccc2O1 (stereo unspecified)	4µM*	-3	2	-15%	?	?
CC(=O)Nc1ccc(C)c(NC(=O)C2(c3cccc(Br)c3)CC2)c1	.	11	.	.	.	.
CCCCC[C@@H](/C=C/C1C(=O)C=C[C@H]1C/C=C\CCCC(=O)OC)OC(C)=O (stereo partly specified)	.	2	-101*	6.5µM*	9.2µM*	.
O=C(CN1CCN(c2ccc(O)cc2)CC1)Nc1ccnn1Cc1ccccc1Cl	.	15	.	.	.	.
CCCN(Cc1ccccc1)C(=O)c1cccs1	.	5	.	.	.	.
COC(CNc1nc2c(c(=O)n(C)c(=O)n2C)n1Cc1ccc(F)cc1)OC	.	4	.	.	.	.
Cc1ccc(OCc2ccc(C(=O)NCc3cccnc3)cc2)cc1C	-28%	1	-54*	5.2µM*	3.3µM*	-9%[10 µM]
O=C(c1ccc(Cl)s1)N1CCN(c2nc3ccccc3s2)CC1	30%	-1	-14	16µM*	?	-5%
COc1ccc(-c2cc(C(=O)N3CC4(C)CC3CC(C)(C)C4)no2)cc1OC (stereo unspecified)	25%	5	-2	16µM*	?	-20%
Cn1nc(C(=O)Nc2nc(-c3ccccn3)cs2)c2ccccc2c1=O	.	5	17	1.3µM*	4.6µM*	.
CCN(CC)c1ccc(C=Nc2c(C)cc(C)cc2C)cc1	.	36	.	.	.	.
COc1cc(O)c2c(=O)cc(C)oc2c1CC=C(C)C	-3%	.	.	-23%[9.04 µM]	3%[9.04 µM]	-3%
FC(F)(F)c1ccc(-c2cccc3c2C2CC3CCN2)cc1 (stereo unspecified)	.	-1	-7	?	?	.
CCCCNC(=O)C[C@@H]1C[C@@]2(C(=O)OCC)CCCC=C2N(Cc2ccccc2)C1=O	.	-3	?	?	?	.
CNC(=O)NC(=O)CNc1cccc(C)c1C(=O)OC	.	5	.	.	.	.
Cc1ccc(S(=O)(=O)N(C)c2ccc(OCc3cccc(C)c3)cc2)cc1	7%	-1	0	18µM*	?	-17%
SMILES	RORg inh	LDHA inh	IL-1B inflam inh	DT40 TDP1 no CPT	DT40 TDP1 CPT	VP16 counter
O=C(c1cc(C2=NNC(=Nc3ccc(Cl)cc3)SC2)c[nH]1)N1CCCC1	.	-6	.	.	.	.
CC(=O)Nc1ccc(NC(=O)CCCSc2nc3ccccc3s2)cc1	7.1µM*	-2	40	-10%	-29%	5µM*
CNC(=O)c1ccc(Nc2nnc(-c3ccc(C)c(S(=O)(=O)N4CCOCC4)c3)c3ccccc23)cc1	.	0	.	7.3µM*	21µM*	.
CC(=O)c1ccc(N2CCC(c3cc(-c4ccc(Cl)cc4Cl)n[nH]3)CC2)c([N+](=O)[O-])c1	?	3	-55*	6.5µM*	4.1µM*	?
Cc1noc(C)c1-c1ccc2ncnc(NCc3ccc(Br)cc3)c2c1	11µM*	.	.	.	.	11µM*
CCCC(=O)Nc1ccc2c(c1)nc(CN1CCN(C(=O)OCC)CC1)n2C(C)C	.	-4	.	0.065µM*	0.65µM*	.
CC(C)C(=O)Nc1nonc1-c1ccc(Br)cc1	.	5	.	.	.	.
Cc1ccc(-n2cnc(N)c2C(=O)c2cccc([N+](=O)[O-])c2)cc1	-37%	-6	.	29µM*	?	-13%
Cc1nn(-c2ccc(F)cc2)c(Cl)c1C(=O)OC(C)C(=O)N(C)C1CCCCC1 (stereo unspecified)	.	-2	-21	12µM*	?	.
O=C(N=Nc1c(O)[nH]c2ccc(Br)cc12)c1cc(-c2cccs2)nc2ccccc12	14%	-4	20	6.5µM*	4.6µM*	-17%
CCOc1ccc(Cl)cc1-c1cc(C(=O)Nc2cc(OC)ccc2OC)[nH]n1	.	2	9	23µM*	?	.
